Test results from paper PMC5540273 (PLoS ONE, 2017).
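Also: KINOMEscan kinase panel screen.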

The molecules below were run on T1, IKK-alpha. Conditions: concentration: 1 μM, replicates: in singlicate; n = 1.
T1 construct: gene CHUK
`COC(=O)c1cccc(NC(=O)NCCNc2ccnc(Nc3ccc(F)cc3)n2)c1` [GSK1379883] was tested, and the “%Inh” value was 0%. In the case of `O=C(Nc1ccccc1)Nc1ccc(Oc2ccc3nccn3n2)cc1`, the “%Inh” value is reported as 0%. `Cl.Cl.c1ccc(-c2cc3ccncc3cc2OC2CCNCC2)cc1` [GSK1122999] was tested, and the “%Inh” value was 72%. For `Clc1cc(Nc2ncnc3cc[nH]c23)ccc1OCc1ccccn1`, the “%Inh” value was 9%. With `Cn1cc(-c2ccc3c(c2)CCN3C(=O)Cc2cccc(C(F)(F)F)c2)c2c(N)ncnc21` [GSK2606414] the “%Inh” value was 13%. In the case of `CNc1nccc(-c2c(-c3ccc(F)cc3)ncn2C2CCN(C)CC2)n1` [SB-222903], the “%Inh” value is reported as 0%. `N#Cc1ccc(Oc2ccc(Nc3ncnc4cc[nH]c34)cc2Cl)cc1` was tested, and the “%Inh” value was 2%. In the case of `Cl.c1ccc(Cn2ccc3cc(Nc4ncnc5ccccc45)ccc32)cc1` [GW275568], the “%Inh” value is reported as 0%. With `Nc1nc(-c2cccnc2)c(-c2ccnc3ccccc23)s1` [GW684083] the “%Inh” value was 20%. `O=C(Nc1n[nH]c2nc(-c3ccco3)c(Br)cc12)c1ccc(CN2CCCC2)cc1.O=C(O)[C@H](O)[C@@H](O)C(=O)O` [SB-742352] was tested, and the “%Inh” value was 0%. With `Fc1cccc(COc2ccc(Nc3ncnc4sc(-c5ccc[nH]5)cc34)cc2Cl)c1` [GW707818] the “%Inh” value was 0%. With `Clc1cccc(-c2nc(Nc3ccncc3)c3ccccc3n2)c1` [GW873004] the “%Inh” value was 0%. With `CC(C)(C)OC(=O)NC1CCCN(c2cc(-c3ccc4c(N)n[nH]c4c3)nc(N)n2)C1` (stereo not drawn) [GSK2286096] the “%Inh” value was 0%. `COc1ccc(-c2oc3ncnc(N)c3c2-c2ccc(OC)cc2)cc1` [SB-589132] was tested, and the “%Inh” value was 49%. With `Nc1nc(-c2ccccn2)c(-c2ccnc3ccccc23)s1` [GW548057] the “%Inh” value was 8%. In the case of `CCCc1ccc(S(=O)(=O)NC2CCN(c3ccnc(Nc4ccc(OC)cc4)n3)C2)cc1` (stereo not drawn) [GSK1379737], the “%Inh” value is reported as 36%. In the case of `COC(=O)c1c(-c2ccccc2)c2cc(Cl)ccc2c(=O)n1Cc1ccc(S(C)(=O)=O)cc1`, the “%Inh” value is reported as 0%. With `Cl.Fc1ccccc1COc1ccc(Nc2ncnc3ccc(-c4nnc(C(F)(F)F)o4)cc23)cc1Cl` [GW424170] the “%Inh” value was 0%. For `Oc1ccc2ncnc(Nc3ccc(OCc4ccccc4)cc3)c2c1` [GI262866], the “%Inh” value was 7%. For `CSc1nn2c(=O)cc(N3CCOCC3)nc2n1Cc1cccc(Cl)c1Cl` [GSK2347225], the “%Inh” value was 0%. `CCc1nc(-c2cccc(N(C)S(=O)(=O)c3ccccc3)c2)c(-c2ccnc(Nc3ccc(N4CCN(C(C)=O)CC4)nc3)n2)s1` [GSK1645895] was tested, and the “%Inh” value was 0%. For `COc1cc2ncnc(Nc3ccc(OCc4ccccc4Br)c(Cl)c3)c2cc1OC.Cl` [GI261590], the “%Inh” value was 32%. With `Cc1ccc(C)c(NC(=O)NCCNc2ccnc(Nc3ccc(F)cc3)n2)c1` [GSK1379878] the “%Inh” value was 0%. `CN1CCC(n2cnc(-c3ccc(F)cc3)c2-c2ccnc(NC3CCNCC3)n2)CC1` [SB-229482] was tested, and the “%Inh” value was 0%. For `CN1c2ccc(-c3ccc(C(=O)NCCO)cc3)cc2-c2[nH]ncc2S1(=O)=O`, the “%Inh” value was 0%. In the case of `O=C(Nc1ccccc1F)NC1CCN(c2ccnc(Nc3ccc(F)cc3)n2)C1` (stereo not drawn) [GSK1379722], the “%Inh” value is reported as 24%. In the case of `Cn1ccc2ncnc(Nc3ccc(Oc4cccc(Cl)c4)c(Cl)c3)c21`, the “%Inh” value is reported as 3%. With `CCC(CC)(CC)n1cnc2c(N)ncnc21` [SKF-97620] the “%Inh” value was 30%. In the case of `Cl.Cn1ccc(-c2cccc(Nc3ccnc4cc(-c5nccs5)ccc34)c2)n1` [GW525701], the “%Inh” value is reported as 30%. `Fc1ccc(Nc2nccc(-c3c(-c4ccc(Cl)cc4)nn4ncccc34)n2)cc1F` [GW829058] was tested, and the “%Inh” value was 34%. `COc1ccc(NC(=O)c2ccc(-c3cc(-c4nnc(C)o4)ccc3C)cc2)cc1` [GW595885] was tested, and the “%Inh” value was 25%. `CS(=O)(=O)CCNCc1ccc(-c2ccc3ncnc(Nc4ccc(OCc5ccccc5)c(Cl)c4)c3c2)o1.Cl` [GW574783] was tested, and the “%Inh” value was 0%. For `CCn1c(-c2ccncc2)nc2cnccc21` [SB-735216], the “%Inh” value was 20%. In the case of `c1ccc(-c2ccc3c(-c4ccnc(Nc5ccc6c(c5)OCCO6)n4)cnn3n2)cc1` [GW818941], the “%Inh” value is reported as 21%. For `Cc1cc(N2CCC(NS(=O)(=O)c3ccc(F)cc3)CC2)nc(Nc2cccc(C#N)c2)n1.O=C(O)C(F)(F)F` [GSK1653537], the “%Inh” value was 12%. `COc1ccc(Nc2nccc(N3CCC(NC(=O)Nc4ccc5c(c4)OCO5)C3)n2)cc1` (stereo not drawn) [GSK1379745] was tested, and the “%Inh” value was 7%.
